# Experimental data as given in PubChem BioAssay AID1159506 (National Center for Advancing Translational Sciences (NCATS), 2015).
# The full ranking holds about 59,000 sequences; the median of the read-out is about -0.00055, and the lowest 2% start at about -2. Many of the other results were omitted from the sample, so the lowest values are more common in it than they were.
# Experiment: Identification of proteins required for the processing of the EWS-FLI1 nascent transcript;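 also: robust z of luciferase light less the median z of siRNAs with the same seed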
# Settings: TC32 Ewing sarcoma NR0B1-luc vs CMV-luc (EWS-FLI1 target promoter against control promoter), 48 h; screened at 20 nM (by protocol)
# Description: Ewing sarcoma (ES) cells depend on the EWS-FLI1 fusion transcription factor for cell survival. Using an assay of EWS-FLI1 activity and genome-wide siRNA screening we have identified proteins required for the processing of the EWS-FLI1 nascent transcript. Parallel genome-wide siRNA-mediated RNAi screens were conducted in Ewing sarcoma TC32 cell lines expressing a luciferase (luc) reporter protein driven by either the promoter of the EWS-FLI1 target gene NR0B1 (TC32-NR0B1-luc) or the CMV promoter (TC32-CMV-luc). Luciferase activity was assessed 48 hours post siRNA-transfection.
# Twenty microl of serum-free media containing Lipofectamine RNAiMax (0.05 microl) was added to wells containing siRNA (0.8 pmol). Lipid and siRNA were allowed to complex for 45 min at ambient temperature before addition of 600 cells in RPMI-1640, 20% FBS to yield final transfection mixtures containing 20 nM siRNA in RPMI-1640, 10% FBS. Luciferase expression was measured using OneGlo (Promega, Madison, WI). The genome-wide screening campaign was conducted using Ambion's human genome library version 4.1 (Ambion, Austin TX). This library targets approximately 21000 human genes, three siRNAs per gene. Each siRNA is arrayed in an individual well of a 384-well plate. Parallel transfections were conducted in TC32-NR0B1-luc and TC32-CMV-luc cell lines and luciferase expression (OneGlo, Promega) was assayed 48 h later on a PerkinElmer Envision 2104 Multilabel plate reader (PerkinElmer, Waltham, MA). Qiagen's AllStars Negative control was incorporated on all screening plates for normalization (16 wells per plate). Qiagen, Germantown, MDsiGL4 was incorporated as a positive transfection control (16 wells per plate) on all plates. […] The raw luciferase data for the NR0B1- and CMV-luc screens were normalized and z-score-MAD transformed using standard methods (Chung et al., 2008). The miRNA-like seed sequence of every siRNA was determined and the median z-score for all siRNA sequences with the same seed sequence was calculated. This z-score was subtracted from the z-score associated with each siRNA with that seed sequence to generate a seed-adjusted z-score value (Z) that was used when the results for the three siRNAs corresponding to each gene were compared (Marine et al., 2012)
row,Sequence,seed-corrected z-score
1,UAAGAAAAUAGGGAGGCCG against H1F0,0.96
2,UUAUCUAUAACAGAGUAUG against DCBLD2,0.479
3,UACCCAUCCGCAUCACUGC against CD320,0.0894
4,UCUAGAUACUUAAUGGUGC against LAMP2,0.192
5,UGCUAGACAAUUCCACUUC against SLX4,-1.39
6,UGUUCUAUGAGGCAAGAUG against ZGRF1,0.286
7,UCUGAUAGCAAUAACUUGG against PPCS,-0.294
8,UCGUGGUUCUCAAUUUUGC against PKLR,-0.494
9,UAGUUGUCACCAUCCGUGC against DSE,-2.48
10,UUCGUGAACAGACAGAACU against OAS2,-0.385
11,AAUCUGUCUGUAGGUAUCC against TBC1D22B,-0.38
12,UGCAUUUCUAUAUUCAACC against TLE4,-0.442
13,AAUGAGAAUAAAGUCUACC against OR51A4,-2.31
14,AUAAAUGGUGGUUUAAGGU against METTL2B,-0.343
15,UCUUCAAUAAUGAUCUCCU against MRI1,0.722
16,UGCUCUAGCACAGUGUUCC against CCDC87,-2.86
17,AUGUAUUCCAUUCUCACCG against GRSF1,-4.16
18,UGACGUGUCAUUCUCAUAC against ZNF69,-2.01
19,UAAAUAAUAUUGCACAUAC against FAM228A,0.618
20,UCUACUAUCGGCUUAUAGC against 11-Sep,-0.114
21,UCCAUGACAAUGUCCACUC against VAT1,-0.662
22,GAAUGUAGCAAAUGAGUCG against MT1H,0.588
23,UCUUCGUUCUUGUCGAUCU against MED15,2.07

row,Sequence,seed-corrected z-score
1,UAAUGUACACCACAUUGGG against FAM198B,-2.46
2,UAUGUUUCUCGUCUCAACA against DNM1P49,-0.258
3,UUUCAUCUCAUCGAGGAAG against LDOC1,-2.02
4,UUGACUAUAAGUAAGUCUC against STXBP5,-2.91
5,UUAUGUAUCAUACAAAAGU against YPEL4,1.55
6,UCUUGUGCUAAAUCCCUGC against BRINP3,-0.668
7,AACAUAGCUAAAGUUGUUG against SLC16A5,-3.24
8,UUUCUAGCUAAGGUCAAAC against SHOC2,-0.857
9,UUGGAGAUAAGGGUUCUUG against MSTO1,-2.21
10,AAACUGCUCGCUGUCAUUC against NCDN,-2.2
11,UUAUGGUCUUGAGGUAAGG against RNF6,0.418
12,UAUCCUUCAGGCUAAGAUG against SGOL1,-2.83
13,UGGUCAAUCUGUUCAAUGG against C16orf70,-13.9
14,UAUCUUGAGAGGUGCCUCC against THRAP3,1
15,UCUAUUUUGACCGAGUAUG against CKAP4,0.169
16,UCAGAGCACAGAUCGGGAC against DUSP2,0.227
17,UCCACUUAAACACUCCUCC against DCLRE1C,-2.25
18,UGCUUGCGAACAAACAGCC against SCD5,0.624
19,ACUAGUACUGGGAAGGUCC against CDKN1C,-2.28
20,UGGGAUUUUAAAACGGCGG against DPP9,0.0729
21,UUAAAGACUCGGUUCACUG against PLXNA3,-1.44
22,AAAUGGUCCAGCAAAUUCU against NPPA,0.589
23,AUAUAGGAUCUUAUUGUGC against B4GAT1,-0.205

row,Sequence,seed-corrected z-score
1,UCCAUUGAUAGAACCAUCU against HFE2,-0.476
2,UUUCUCAUCAAAGAACUCC against PPP2R1A,-0.546
3,AAACCUUUUGCAUCUAUGG against GSTA12P,0.753
4,AAUGGACCUAGAUUUCAGG against C16orf59,1.27
5,UAAGUACUCUCAACACUGC against PIN4P1,0.00579
6,UUGGGCACAUGCUCUAAGG against SUN2,1.57
7,UCAAUUCCCAGGGUAAAGG against PIGN,-2.84
8,UCUUCAUUAGCUUCUUCAC against PLCXD2,0.44
9,UUGUCAAAAAGUCCUUUUG against GINS3,0.092
10,AAACUGUGAAGCGUAAGUG against FAM188B,-4.34
11,UAGGGUCAUCGAGAGGUUC against MAML3,-2.49
12,UUUAAGAUAGGCGACACUG against LMOD3,0.0486
13,UCUUGUCGUAGUUCGUGGG against DUS3L,-2.02
14,UACAUGAAAAGCAAGGCUG against OR6B3,0.504
15,UUUCCAUAGACUUUCCCAC against KLF9,-0.352
16,UAGUGUACAAGGGUCAGGC against TSPAN17,0.12
17,UUCUUCUCGGCCUGUUUCC against RPL13A,0.511
18,UGGUUGUACGCGAUGUCCG against FZD1,-3.54
19,UACUGAACUCCAUCUGACU against C1orf198,1.54
20,UGGGUAUGUAGUAAUCUCG against ADGB,-3.05
21,UUUGUUUGCACCAGUUGUC against OTUD1,0.434
22,AACCGUUCCAUAUCAUCUC against BEX5,0.658
23,UCGUAGGCAAGGUAAGUAG against MUCL1,-0.0888

row,Sequence,seed-corrected z-score
1,UUUCAUGCACCAACGGAUC against ABHD2,-2.24
2,AUACUGCCGAUAUAUCAGC against AP4S1,-0.442
3,AAAGCUUCCCUCAACUUGC against TAS2R9,-0.00509
4,UCUCUAAACAGGUCCCAAG against PDX1,0.0859
5,UGCCGAACCACUUCCAGAG against TNRC18P2,-1.02
6,UGCUUGUCUCGGUUAAUGC against NCF2,-0.104
7,AGUAUUAUCACGUUAGUGG against NUP88,-0.85
8,UUUCUCUGAAGUUAAGUCC against G0S2,-0.192
9,UCCAGUAGCACCAUAGUUC against ZNF449,-0.629
10,AAAGAUGCAACCAAUGCUC against CDK3,-0.134
11,UAGUAUGAAAAUAGAAGUC against BTBD8,0.167
12,UUUUUCCAUACUUCAAGCC against QRICH1,-0.708
13,UUUAAGGGUAUUACGAGUG against GGPS1,0.153
14,UUAGUUCCUGGGUAUCUGC against SNAP47,1.17
15,UAAGAUACUCGGGUUUCAC against ZADH2,-0.425
16,UUUGUCUCAAGAAUUAUCA against SPTSSA,0.0457
17,UCCUUUUCCACGACCAUCG against CCR2,-1.29
18,UUCGUUGUCUCGAAGGGCU against TRAPPC2L,-2.92
19,UUACGUUCAACCUUAGAUC against PHLPP1,0.355
20,UCUUGUAGCGGAAAAGGCC against DUSP2,0.0146
21,AUCCAUGUCAGCGUGAGUC against PSD2,-0.273
22,UUUGCAAUUGAGGUGAGGC against ANP32D,-0.262
23,UUUGGUAAACUUCUGACUC against AFP,0.408

row,Sequence,seed-corrected z-score
1,ACCGUUAAACUUGUAAUCG against ZFYVE9,0.0151
2,AUCCUUGAAAGCCUCAUAC against XPR1,0.211
3,UAAAGAUUACCUGAGACCG against FBXO36,0.489
4,AUAUUUAUUGGGCAGUGGA against PYDC1,-0.518
5,AAAGUUGCUACAGCUGUCA against SH3BP5,-2.12
6,UUAGUUCCAUGCCUUGCUC against ATP6V0A4,-0.497
7,UUCGGUACACUCAUACGGC against ZNF300,0.363
8,UCGCUAUCCAUAUCAGAGG against GOLGA4,1.24
9,UAGGUUGUGAAUGUGGUCG against FBXL8,-3.1
10,UGAUUUUCUGCACAAGUCC against NELL2,0.658
11,UCUGUCUCCGCUUGGAGUG against FOS,0.622
12,UAUUAUUGAUGCGACAUCC against CNGB3,0.631
13,AACCGUGUAACCAUAGCUC against GABRQ,0.126
14,UUCCUUCCAGCUGUAGGCC against CHRM1,-2.17
15,UUCUGGAUUAUAGUCAUCC against CWC22,0.478
16,UUGUUGUAAAGCACGAUGU against CHRNB4,-0.439
17,UGUUCAUCAAGAGGUUUCC against NUP188,0.194
18,UGUUCUUGUAUUUCGCUUG against ZBED9,-0.528
19,AAAGUAAUAGAAGUGUUUG against MOB3B,0.429
20,UUUGGGCUUAGCGGCUUUG against HIST1H1B,-2.05
21,UUUCGAGAAAUAAUACACC against RPA1,-0.401
22,UAAUGUAACUACUUCCAUC against TM2D1,-0.144
23,AUGGGAGUCACAACAGUGU against OR10A5,-9.99

row,Sequence,seed-corrected z-score
1,AAUUUAAUAGUGUUUGUGC against PLPP4,0.11
2,AAAGUCACGUUUUCCGCGC against RGS14,0.981
3,UCAGGUAGCAGAGUACUGC against IL22RA1,-0.631
4,UUGUGGUCAAUGCCCUUGG against UBIAD1,-0.444
5,UUUUCGAUUAAACCUUUUC against C17orf58,-0.0867
6,UAACGAGAAAGACGGAUGC against CEP104,-0.248
7,UAUCGUAAAAUCACAUGAG against AMFR,0.503
8,AGUUAUAUCAGUCGUGAUC against FERMT2,0.187
9,UCUUCGAAAGUGACCAGCA against INTS6,-0.292
10,UAAGCAUCCAGUAGGCAGG against XBP1,-3.08
11,UUUCUCAACUGCAUGAAAG against LINC00264,-0.13
12,UUCGAUGAAGAAACUCUGC against DOCK11,0.27
13,AAACUGUGCAAAAGUCUCU against APCDD1L-AS1,-0.722
14,UCUGCGGUUACUCUCCAUC against TLX1,-0.0327
15,UCAUCCUCCAGGAUCAUGG against ZSCAN2,-0.868
16,UUCGAUUCCAAGCCUUACG against CCDC113,0.591
17,UCACCUUCCGCUUCGACUU against FAM181B,2.19
18,UGAAUUUCCGGUGCUUGCC against PDGFB,-0.605
